By inhibition is commonly meant the drop in the measured response relative to a control, in per cent.
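Note: reported values are averaged percent inhibition of Aurora B.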

The target of the assay is Aurora kinase B (Homo sapiens) (UniProt Q96GD4). The conditions noted are these: at 0.1 µM.
Chain of Aurora kinase B (Homo sapiens) (Q96GD4 whole entry): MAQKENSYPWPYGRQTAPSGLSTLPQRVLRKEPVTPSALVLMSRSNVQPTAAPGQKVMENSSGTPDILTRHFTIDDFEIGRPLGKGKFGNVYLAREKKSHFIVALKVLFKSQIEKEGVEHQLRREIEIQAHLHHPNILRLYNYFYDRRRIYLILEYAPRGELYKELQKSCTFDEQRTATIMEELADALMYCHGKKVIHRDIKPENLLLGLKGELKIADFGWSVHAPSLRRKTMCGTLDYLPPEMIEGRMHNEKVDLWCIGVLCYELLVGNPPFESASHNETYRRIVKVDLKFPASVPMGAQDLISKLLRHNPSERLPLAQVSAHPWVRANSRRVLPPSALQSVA
On to `NC(=O)c1ccc(Oc2nccc(-c3c(-c4ccc(F)cc4)ncn3C3CCNCC3)n2)cc1`, for which the inhibition is 2.63%.
Turning to `Fc1ccc(-c2ncn(CCCN3CCOCC3)c2-c2ccncc2)cc1`, the inhibition came to 0.52%.
In the case of `COc1cccc(/C=N/Nc2ncnc3c2cnn3-c2cccc(OC)c2)c1`, the inhibition was 2.75%.
Consider `N#Cc1ccc(Oc2nccc(-c3c(-c4ccc(F)cc4)ncn3C3CCNCC3)n2)cc1`, for which the inhibition worked out at 3.58%.
With `COc1ccc(-c2ccc3c(NC(=O)C4CC4)n[nH]c3n2)cc1`, the inhibition is 3.59%.
Then `O=C(Nc1n[nH]c2cc(-c3ccccc3)ccc12)C1CC1`, with 4.05%; and `COC(=O)Nc1nc2ccc(Sc3ccc(NC(=O)Nc4cc(C(F)(F)F)ccc4F)cc3)cc2[nH]1`, with 0.96%.
With `CN(c1ccc(NC(=O)Nc2c(Cl)cccc2Cl)cc1)c1ccnc(Nc2cccc(CS(C)(=O)=O)c2)n1`, the inhibition is 76.4%.
Then `O=C1Nc2ccc(I)cc2C1=Cc1cc(Br)c(O)c(Br)c1`, with 1.83%.
As for `Clc1ccc(CNc2nccc(-c3cnn4ncccc34)n2)cc1`, the figure is -0.06%.
As to `C/C(Nc1ccc(S(N)(=O)=O)cc1)=C1/C(=O)Nc2ccccc21`, the inhibition came to 8.07%.
Turning to `CCc1nccc2c1nc(-c1nonc1N)n2CC`, the inhibition stood at 1.28%.
As to `NC(=O)c1cc(-c2ccncc2)cc(-c2ccccc2)c1N`, the inhibition came out at 3.91%.
Regarding `COc1cc(Nc2ncc(-c3ccccc3)o2)cc(OC)c1OC`, the inhibition came to 10.1%.
With `NS(=O)(=O)c1ccc(N/N=C2\C(=O)Nc3ccc(-c4cnco4)cc32)cc1`, the inhibition is -2.59%.
`COc1cc2ncn(-c3cc(OCCc4ccccc4)c(C(N)=O)s3)c2cc1OC`: the inhibition was 3.16%.
In the case of `Cc1nnc(-c2ccc(C)c(-c3ccc(C(=O)NCc4ccc(Cl)cc4)cc3)c2)o1`, the inhibition was -0.69%.
Regarding `C#Cc1cccc(Nc2ncnc3ccc(OCCCCNCCS(C)(=O)=O)cc23)c1`, the inhibition was -2.61%.
Then `COc1cccc(-n2cnc3c(N/N=C/c4ccncc4)ncnc32)c1`, with 0.64%.
Take `COc1ccc2cc(-c3c(-c4ccncc4)nc(-c4ccc(S(C)(=O)=O)cc4C)n3C)ccc2c1`: the inhibition is 4.05%.
Regarding `COc1ccc2ncn(-c3cc(O[C@H](C)c4ccccc4Cl)c(C(N)=O)s3)c2c1`, the inhibition is -0.75%.
For the compound `O=C1NC(=O)C(c2cccc(Cl)c2)=C1Nc1ccc(Cl)c(C(=O)O)c1`, the inhibition was determined as 0.94%.
For the compound `CN1CCN(CCCNc2nc3ccc(Oc4ccc(NC(=O)Nc5cc(C(F)(F)F)ccc5F)cc4)cc3[nH]2)CC1`, the inhibition is -0.75%.
With `C[C@@H](Oc1cc(-n2cnc3ccc(OC4CCN(C)CC4)cc32)sc1C(N)=O)c1ccccc1Cl`, the inhibition is -0.58%.
Consider `c1ccc(Oc2ccc(Nc3ncc(-c4ccccc4)o3)cc2)cc1`, for which the inhibition was determined as 2.17%.
Take `CN(C)CCCNc1nccc(-c2c(-c3ccc(F)cc3)nn3cc(C(F)(F)F)ccc23)n1`: the inhibition amounted to 0.91%.
For `COc1cc2ncn(-c3cc(OCc4ccccc4C(F)(F)F)c(C(C)=O)s3)c2cc1OC`, the inhibition stood at 7.82%.
In the case of `COc1ccc2cc(-c3c(-c4ccncc4)nc(-c4ccc([S+](C)[O-])cc4C)n3C)ccc2c1` (centres undefined), the inhibition was 2.96%.
Then `Fc1ccc(-c2ncn(C3CCNCC3)c2-c2ccnc(Oc3ccc4c(c3)OCO4)n2)cc1`, with 5.39%.
As to `NC(=O)c1cc(-c2ccc(F)cc2)cc(-c2ccncc2)c1N`, the inhibition is 2.72%.
As for `CCC(=O)Nc1ccc(C)c(-c2ccc(C(=O)NCC3CC3)cc2)c1`, the figure is -0.16%.
Consider `c1ccc(-c2n[nH]cc2-c2ccnc(-c3ccc(OCCN4CCOCC4)cc3)c2)nc1`, for which the inhibition came out at 7.03%.
As for `O=C(NCC1CC1)c1ccc(-c2cccc(C(=O)NC3CC3)c2)cc1`, the figure is 2.04%.
Regarding `NC(=O)Cc1ccccc1Oc1nccc(-c2c(-c3ccc(F)cc3)ncn2C2CCNCC2)n1`, the inhibition is 2.8%.
